Source: PubChem BioAssay (NCATS)
Results filed as inconclusive are left out. Unmarked numbers belong to inactive results. Activity calls are given as the source filed them. Calls come from the whole dose curve; as a rule, active = well fitted inhibition curve with a large enough effect in the repeat runs; inconclusive = weak or mixed curves; inactive = flat fitted curve, though single readings scatter.

Target: Cytochrome P450 2D6 (Homo sapiens) (UniProt P10635)
Experiment: Cytochrome P450 family 2 subfamily D member 6 (CYP2D6) small molecule antagonists: luciferase biochemical (cell-free) qHTS assay (AID 1645840); note: nearly all actives have a fitted effect of over 55% in size
Conditions: P450-Glo CYP2D6 enzyme, luciferin luminescence, 1 h; series mostly up to 57.4 µM; activity change, negative = inhibition: at the top concentration
Protocol: National Center for Advancing Translational Sciences [NCATS] Assay Overview: Cytochrome P450 (CYP) enzymes are membrane-bound hemeproteins that play a key role in metabolism of drugs and xenobiotics. Assaying the effect of chemicals on CYP isozymes is useful to minimize the adverse drug reactions and toxicities in drug development process. Chemical compounds were tested for their effect on CYP enzyme activities by using P450-Glo (TM) screening systems (Promega Corporation, Madison, WI). These systems provide a luminescent method containing proluciferin substrates and are converted to luciferin products by CYP isozymes. The luciferin products formed are detected with a luciferin detection reagent, and the amount of light produced is proportional to CYP activity. P450-Glo (TM) CYP2D6 screening system (Catalog. No. V9890) was used to detect the compounds that interfere in CYP2D6 activity.
Assay Protocol Summary: Two ul of enzyme-substrate mix was dispensed into medium binding white/solid 1536-well plates (Greiner Bio-One North America Inc., Monroe, NC) using a Flying Reagent Dispenser (FRD, Aurora Discovery, San Diego, CA). […] The assay plates were incubated at room temperature for 10 min. Then 2 ul of NADPH regeneration solution was added to each well of the assay plates using an FRD and incubated at room temperature for 1 h. The reaction was stopped by adding 4 ul of detection reagent using an FRD and after 20 min incubation at room temperature, the luminescence signal was measured using a ViewLux plate reader (Perkin Elmer, Shelton, CT). Data were expressed as relative luminescence units.
% is set by controls: 0 for no effect and ±100 for the full control effect; potency is the fitted concentration of half-maximal effect.

Chain of Cytochrome P450 2D6 (Homo sapiens) (P10635 whole entry, looked up): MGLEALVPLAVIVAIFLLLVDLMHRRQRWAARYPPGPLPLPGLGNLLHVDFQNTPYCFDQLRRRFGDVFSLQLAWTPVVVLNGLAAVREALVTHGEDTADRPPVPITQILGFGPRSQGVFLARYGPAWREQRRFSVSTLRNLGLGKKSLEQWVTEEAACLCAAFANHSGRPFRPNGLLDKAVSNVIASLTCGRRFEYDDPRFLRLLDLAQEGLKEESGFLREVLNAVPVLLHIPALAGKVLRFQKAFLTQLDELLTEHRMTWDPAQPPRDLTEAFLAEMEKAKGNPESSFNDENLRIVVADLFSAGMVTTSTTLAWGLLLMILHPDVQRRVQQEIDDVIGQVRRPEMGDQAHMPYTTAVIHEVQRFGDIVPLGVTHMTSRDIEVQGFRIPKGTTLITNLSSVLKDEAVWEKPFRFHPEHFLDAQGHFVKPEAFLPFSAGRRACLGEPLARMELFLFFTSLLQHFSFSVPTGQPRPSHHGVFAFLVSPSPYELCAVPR

Compound | activity change, negative = inhibition [%] | Potency
COc1ccc(NC(=O)CSc2oc(-c3cccs3)nc2S(=O)(=O)c2ccc(Br)cc2)c(OC)c1 | -16.2 | 
CCOc1ccc(CNC(=O)Cn2c(=O)c3cccn3c3ccc(F)cc32)cc1OC | 14.6 | 
COC(=O)c1cc(S(C)(=O)=O)ccc1OC | 6.83 | 
Cc1ncc(Cl)cc1NCc1ccc(C(=O)N[C@@H](CC2CCCC2)C(=O)NC2CC2)s1 |  | 15.1 µM (active)
COc1cc(C(c2c(C)[nH][nH]c2=O)c2c(C)[nH][nH]c2=O)ccc1OC(=O)c1ccccc1F | 7.49 | 
COc1cc(C(c2c(C)[nH][nH]c2=O)c2c(C)[nH][nH]c2=O)ccc1OC(=O)c1ccccc1OC | 9.69 | 
CCOC(=O)c1ccc(NC(=O)c2cc(=O)c3ccc(C)c(C)c3o2)cc1 | -17 | 
COc1ccc(Br)c2c1-c1nc(NC(=O)c3ccccc3SC)sc1C2 | 11 | 
Nc1nc(Nc2ccc3c(c2)CC[C@@H](N2CCCC2)CC3)nn1-c1cc2c(nn1)-c1ccccc1CCC2 |  | 5.35 µM (active)
Cc1ccc(C)c(NC(=O)C2CCN(S(=O)(=O)c3c(C)noc3/C=C/c3cccs3)CC2)c1 |  | 2.39 µM (active)
Cc1ccc(OCC(=O)Nc2cccc(OCc3cc(=O)n4cccc(C)c4n3)c2)cc1C | 9.98 | 
CNC(=O)c1ccc(CSc2nc3ccncc3n2Cc2ccc(C)cc2)cc1 |  | 13.5 µM (active)
COc1cc(C(=O)NC(c2ccc(Cl)cc2)c2cc(Cl)c3cccnc3c2O)cc(OC)c1OC (stereo not given) | 7.14 | 
Cc1cccc(OCCCSc2nc(-c3ccc(C(C)(C)C)cc3)nc3cc(=O)[nH]n23)c1C | 7.58 | 
Cc1ccc(-n2c(SCc3ccccc3F)nc3[nH]ncc3c2=O)cc1C |  | 16.9 µM (active)
COc1ccc(-n2nc3c(N4CCCC(C(=O)NCc5ccccc5C)C4)nnc(C)c3c2C)cc1 (stereo not given) |  | 4.77 µM (active)
C=CCNCCCCCC[N+](C)(C)C | 3.76 | 
CC1(C#N)CCN(c2c(C(=O)N3CCC(S(C)(=O)=O)CC3)cnc3cc(F)c(F)cc23)CC1 | -2.18 | 
CCCCn1cnc2cc(NCc3ccccc3Cl)ccc21 |  | 0.12 µM (active)
CN[C@H](CC(C)C)C(=O)N[C@H]1C(=O)N[C@@H](CC(N)=O)C(=O)N[C@H]2C(=O)N[C@H]3C(=O)N[C@H](C(=O)N[C@H](C(=O)O)c4cc(O)cc(O)c4-c4cc3ccc4O)[C@H](O)c3ccc(c(Cl)c3)Oc3cc2cc(c3O[C@@H]2OC(CO)[C@@H](O)[C@H](O)[C@@H]2O[C@H]2C[C@](C)(N)[C@H](O)[C@H](C)O2)Oc2ccc(cc2Cl)[C@H]1O (stereo not given in full) | 3.2 | 

Compound | activity change, negative = inhibition [%] | Potency
COc1ccccc1Nc1nc(-c2ccccc2F)nc2ccccc12 | 2.79 | 
COc1cc(=O)n2c(c1C(=O)NCc1ccc3c(c1)OCO3)CCN(C(=O)c1ccc(C)cc1C)CC2 |  | 10.7 µM (active)
COc1cccc(CNCc2cccn2-c2nnc(N3CCN(c4ccccc4)CC3)s2)c1 |  | 3.38 µM (active)
O=C(CC1N=C2c3ccccc3N=C(SCc3ccc(F)cc3)N2C1=O)NC1CCCCC1 (stereo not given) |  | 3.01 µM (active)
Cc1ccc(Nc2nc3ccccc3c3nnc(C)n23)c(C)c1 | -4.92 | 
Cc1ccccc1-n1c(SCc2ccc(Cl)cc2)nc2[nH]ncc2c1=O |  | 21.3 µM (active)
COc1ccc(C(C#N)C(C)C)cc1OC (stereo not given) | -0.243 | 
Cc1cc(-c2nc(CN3CCC(C(=O)NCCCN4C[C@H](C)C[C@H](C)C4)CC3)co2)ccc1F |  | 0.952 µM (active)
COc1ccc(Cn2ccnc2SCC(=O)Nc2nc3ccccc3s2)cc1 |  | 9.52 µM (active)
CCCCCCCCCCCCCCCCNc1ccc(C(=O)O)cc1 | 8.76 | 
CCNC(=O)N1CCN(C(=O)c2cnc3cc(OC)ccc3c2N2CCC(C)(C#N)CC2)CC1 | -25.8 | 
NC(=O)C[C@H](N)C(=O)O | 9.69 | 
COc1ccc(CC(=O)NCC(c2cccs2)S(=O)(=O)c2ccc(Cl)cc2)cc1 (stereo not given) |  | 6.01 µM (active)
Cc1cccc(C)c1NC(=O)Cn1cc(C(=O)c2ccco2)c2ccccc21 |  | 9.52 µM (active)
Cc1cccc(NC(c2ccccc2F)c2ccc3ccc(C)nc3c2O)n1 (stereo not given) | -19.6 | 
CC1=CC(O)=NS(=O)(=O)O1 | 14.4 | 
CC(C)(C)c1ccc(S(=O)(=O)c2cnc(SCC(=O)Nc3ccc(F)c(Cl)c3)[nH]c2=O)cc1 |  | 16.9 µM (active)
Cc1ccc(C)c(Nc2nc3nonc3nc2Nc2cccc(C)c2C)c1 |  | 10.7 µM (active)
CC1(C#N)CCN(c2c(C(=O)N3CCN(C(=O)C4CC4)CC3)cnc3c(F)cc(F)cc23)CC1 | -2.39 | 
NCC1OC(OC2C(N)CC(N)C(OC3OC(CO)C(O)C(N)C3O)C2O)C(N)CC1O (stereo not given) | 0.724 | 
